Assay results reported in PubChem BioAssay (NCI).
Compounds without any hit were thinned out: in the full panel of roughly 83,000, 20% have a hit.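 96-well plates, one dose, 48 hours. Percent growth reported; active if below 10.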 Unmarked numbers belong to inactive results. Activity calls are given as the source filed them.

Test system: MDA-MB-468 breast
Assay: NCI-60 one-dose screen, 48 h (100 = growth as untreated, 0 = no growth, -100 = all killed)
Details: 10 µM unless noted

Compound | growth
O=C(CSc1nnc(-c2ccc(Cl)cc2)n1-c1ccccc1)Nc1ccc(Cl)cc1 | 4.06% (active)
CN(Cc1ccccc1)S(=O)(=O)/N=C1\NC(=O)NC1=C(Cl)Cl | 22.3%
Cc1ccc(-c2csc(N)n2)cc1 | 104%
COc1ccc(-c2nnc(N3CCN(C(=O)CN4CCN(c5ccc(OC)cc5)CC4)CC3)nc2-c2ccc(OC)cc2)cc1 | -54.8% (active)
Nc1c(C(=O)Nc2cccc3c2OCCO3)sc2nc3c(cc12)CN(Cc1ccccc1)CC3 | 38.8%
CCOC(=O)c1sc(N)nc1-c1ccccc1 | 97.4%
O=C1NC(=O)c2c1c1c3ccccc3[nH]c1c1oc3ccc(F)cc3c21 | 8.7% (active)
Cc1ccc(NS(=O)(=O)c2cc(C)ccc2C)cc1 | 0.244% (active)
C=C(C)[C@@H]1CC[C@]2(C)[C@H](C=CC3=C4C[C@@](C)(CO)CC[C@]4(C)CC[C@]32C)[C@@]1(C)CCCN | -62.1% (active)
Cc1ccc(S(=O)(=O)c2nc(-c3ccccc3)oc2SCC(N)=O)cc1 | 91.7%
COc1ccc(/C=C/C(=O)c2ccc(OC)c(OC)c2)cc1O | 65.6%
Cc1cnc([C@]23CC[C@@H](C)[C@H](C)[C@H]2C2=CC[C@@H]4[C@@]5(C)Cc6c([nH]c7ccccc67)C(C)(C)[C@@H]5CC[C@@]4(C)[C@]2(C)CC3)o1 | 90.6% [100 µM]
Cn1ccc2c(c1=O)C(=O)c1nccc3c1c-2nc1ccccc13 | -84.6% (active)
COc1ccc2cc(/C=C3\N=C(c4cc(OC)c(OC)c(OC)c4)OC3=O)c(OC)nc2c1 | 108%
COc1cccc(-c2nc3sccn3c2-c2ccnc(NCCCNS(=O)(=O)c3ccc(F)cc3)n2)c1 | 47.9%
COc1cc(NC(=O)CCl)ccc(=O)c1 | 75.6%
CC(C)(C)NCCC(O)c1cc(C(F)(F)F)nc2c(C(F)(F)F)cccc12 (stereo unspecified) | 70.9%
CN1CCN(c2ccc(-c3cc4c(Nc5ccc(F)c(Cl)c5)ncnn4c3)cn2)CC1 | 70.1%
CC1CCCC(C(=O)O)C1C(=O)O (stereo unspecified) | 97%
Cc1cc(-c2ccccc2)c(C)n1Cc1ccc(Cl)cc1 | 27.7%
COc1cc(-c2nn(-c3ccc(NC(=O)c4ccc(Cl)c(C(F)(F)F)c4)cc3)cc2-c2ccncc2)ccc1Cl | 26%
